Records with an inconclusive call do not appear. The source made the active and inactive calls. Unless noted, calls follow the shape of the dose curve; as a rule, active = well fitted curve in the direction sought with a large enough effect; inconclusive = small, poorly fitted or top-dose-only effect, or another doubt; inactive = no such curve, though single readings can be large; an effect the other way counts as inactive or inconclusive.
What was measured:
[1] = biological target: Galactokinase (Homo sapiens) (UniProt P51570); test: qHTS Validation Assay for Inhibitors of Human Galactokinase (GALK) (AID 493189); also: 0% is about no effect
Galactokinase (Homo sapiens), sequence (P51570 whole entry, looked up): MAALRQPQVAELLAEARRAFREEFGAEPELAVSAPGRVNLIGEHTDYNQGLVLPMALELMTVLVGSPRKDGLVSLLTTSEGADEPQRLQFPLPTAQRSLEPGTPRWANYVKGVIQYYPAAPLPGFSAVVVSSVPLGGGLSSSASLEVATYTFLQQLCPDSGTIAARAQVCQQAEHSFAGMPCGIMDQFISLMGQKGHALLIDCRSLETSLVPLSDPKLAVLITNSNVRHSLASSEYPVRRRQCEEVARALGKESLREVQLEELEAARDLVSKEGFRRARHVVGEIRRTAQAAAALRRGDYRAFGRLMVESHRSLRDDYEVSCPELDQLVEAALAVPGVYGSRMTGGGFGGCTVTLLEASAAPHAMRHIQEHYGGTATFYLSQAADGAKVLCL
Method in brief: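 Compounds were pin-transferred into ATP buffer, then GALK-galactose mix was added (final 5 nM enzyme, 100 uM galactose, 35 uM ATP). After 1 h at room temperature, remaining ATP was measured luminescently.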

[2] = Validation screen for small molecules that induce DNA re-replication in SW480 colon adenocarcinoma cells (AID 504364); also: 0% is about no effect
Method in brief: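 Read-out: total Hoechst intensity of nuclei by fluorescence scanning imager; hits raise the fraction of nuclei with elevated DNA content. Cells received compound for 48 hr at 37 C before a 40 min stain.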

[3] = biological target: Peptidyl-prolyl cis-trans isomerase NIMA-interacting 1 (Homo sapiens) (UniProt Q13526); test: qHTS Validation Assay to Find Inhibitors of Pin1 (AID 504536; active = well fitted inhibition curve with a large enough effect in the polarisation, with a control signal flat, not every such curve was filed as active; the % refers to the polarisation;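 also: 0% = full Pin1 enzyme wells and -100% = no-enzyme wells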)
Peptidyl-prolyl cis-trans isomerase NIMA-interacting 1 (Homo sapiens), sequence (Q13526 whole entry, looked up): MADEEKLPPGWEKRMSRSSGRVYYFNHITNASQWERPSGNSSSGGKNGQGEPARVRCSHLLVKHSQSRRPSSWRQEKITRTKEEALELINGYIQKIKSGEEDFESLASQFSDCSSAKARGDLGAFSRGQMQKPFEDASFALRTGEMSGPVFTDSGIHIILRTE
Method in brief: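 Fluorescence polarization competition: compounds (titration) displace HiFluor-488-labeled Pin1-1b peptide from Pin1 (0.3 uM final) in pH 7.5 HEPES buffer with DTT, 10 min at room temperature; %Activity normalized to no-enzyme wells, curves fitted.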

[4] = biological target: Phosphoglycerate kinase, glycosomal (Trypanosoma brucei brucei) (UniProt P07378); test: qHTS Validation Assay to Find Inhibitors of Phosphoglycerate Kinase (AID 504547);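 also: control wells lack PGK and mark full inhibition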
Method in brief: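 Luminescence end-point (Kinase-Glo Plus, 10 min) after a 60 min room-temperature coupled reaction. GAPDH at 100nM final supplies 1,3-BPG to PGK. Buffer: 100mM TEA pH 7.6, 5mM MgCl2, 0.01% Tween-20. Wells lacking PGK served as controls.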

[5] = biological target: phosphoglycerate mutase (Leishmania major) (UniProt Q4Q090); test: qHTS Validation Assay to Find Inhibitors of Phosphoglycerate Mutase (AID 504548); also: series mostly up to about 58 µM; % is scaled to controls: 0 for no effect and ±100 for the full control effect
Method in brief: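 Lm PGAM 1.25nM final; 100 mM TEA pH 7.6, 5 mM MgCl2, 0.01% Tween-20; 45 min RT; Kinase-GloPlus, 10 min; end-point luminescence. Enzyme-free wells as negative controls.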

[6] = Inducers of the Endoplasmic Reticulum Stress Response (ERSR) in human glioma: Validation (AID 504836); also: 0% is about no effect
Method in brief: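 ERSR induction read as luciferase luminescence (Bright-Glo, 10 min at room temperature) in stably transfected human U87-MG glioma cells exposed to compounds for 16 h, using GRP78 as sensor.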

[7] = biological target: Ubiquitin carboxyl-terminal hydrolase 1 (Homo sapiens) (UniProt O94782); test: Inhibitors of USP1/UAF1: Pilot qHTS (AID 504865);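 also: rhodamine fluorescence freed from ubiquitin-rhodamine substrate followed over time; top concentration of the series differs between compounds; % is scaled to controls: 0 for no effect and ±100 for the full control effect; nearly all actives have a fitted effect of over 35% in size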
Method in brief: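 Kinetic fluorescence assay: 1nM USP1/UAF1, 15 min compound preincubation, then 150nM Ub-Rho; 480/540 nm.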

[8] = qHTS for Inhibitors of ATXN expression: Validation of Cytotoxic Assay (AID 588349); also: % is scaled to controls: 0 for no effect and ±100 for the full control effect
Method in brief: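 Cytotoxicity counter-screen: HEK293 cells exposed to compound titrations, 72 hr, 37 degrees C. Read-out is intracellular ATP (CellTiter Glo luminescence) as a viability measure.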

[9] = qHTS for Inhibitors of ATXN expression: Validation (AID 588378); also: series mostly up to about 57 µM; % is scaled to controls: 0 for no effect and ±100 for the full control effect; nearly all actives have a fitted effect of over 75% in size
Method in brief: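 Validation of ATXN2 expression inhibitors uses a cell-based luciferase fusion reporter in HEK293 cells, with 24 h compound exposure and paired viability (fluorescence) and reporter (luminescence) end-point reads.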

[10] = biological target: Voltage-gated inwardly rectifying potassium channel KCNH2 (Homo sapiens) (UniProt Q12809); test: qHTS Assay for Small Molecule Inhibitors of the Human hERG Channel Activity (AID 588834);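 also: U2OS cells transduced with hERG by BacMam; top concentration of the series differs between compounds; % is scaled to controls: 0 for no effect and ±100 for the full control effect; lower thallium flux fluorescence means stronger hERG block; nearly all actives have a fitted effect of over 50% in size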
Method in brief: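 Cells were infected with hERG-BacMam virus for 4 hrs at room temperature, grown overnight, then seeded at 2000/well. After dye loading and roughly 10 min compound treatment, thallium influx was triggered and fluorescence recorded.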

[11] = biological target: Glutaminase kidney isoform, mitochondrial (Homo sapiens) (UniProt O94925); test: qHTS for Inhibitors of Glutaminase (GLS): LOPAC Validation (AID 624146);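 also: glutamate product detected by oxidase and peroxidase coupled Amplex red fluorescence gain; series mostly up to about 46 µM; % is scaled to controls: 0 for no effect and ±100 for the full control effect; nearly all actives have a fitted effect of over 60% in size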
Method in brief: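 Enzyme dispensed in phosphate buffer (45 mM, pH 8.2, 0.02% Tween-20), compounds pinned in, then 1 mM L-glutamine solution and the glutamate oxidase–HRP–Amplex Red mix added; fluorescence read immediately and again after 30 min at room temperature.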

[12] = qHTS of Trypanosoma Brucei Inhibitors: LOPAC Validation (AID 624147); also: 0% is about no effect
Method in brief: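 Glycolytic pyruvate kinase of T. brucei was incubated with substrate, test compound and 130 uM ADP for 45 minutes at room temperature. Luminescent Kinase-Glo Plus signal was measured after 10 minutes.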

[13] = biological target: Glucagon-like peptide 1 receptor (Homo sapiens) (UniProt P43220); test: qHTS of GLP-1 Receptor Agonists: LOPAC Validation (AID 624148);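 also: luminescence from a luciferase reporter switched on by cAMP; 0% is about no effect; higher luminescence signal means agonism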
Glucagon-like peptide 1 receptor (Homo sapiens), sequence (P43220 whole entry, looked up): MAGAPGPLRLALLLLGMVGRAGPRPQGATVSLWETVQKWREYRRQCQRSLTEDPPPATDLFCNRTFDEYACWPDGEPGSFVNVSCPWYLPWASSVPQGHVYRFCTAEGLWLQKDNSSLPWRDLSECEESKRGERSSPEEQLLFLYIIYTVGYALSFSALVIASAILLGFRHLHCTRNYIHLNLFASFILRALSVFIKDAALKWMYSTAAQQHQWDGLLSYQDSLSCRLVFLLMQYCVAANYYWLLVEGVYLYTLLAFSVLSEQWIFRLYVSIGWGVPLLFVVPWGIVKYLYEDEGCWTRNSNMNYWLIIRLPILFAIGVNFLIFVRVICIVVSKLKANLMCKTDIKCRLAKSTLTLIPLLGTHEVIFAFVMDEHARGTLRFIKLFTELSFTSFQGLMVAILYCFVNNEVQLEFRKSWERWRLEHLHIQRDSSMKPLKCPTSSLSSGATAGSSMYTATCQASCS
Method in brief: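 Agonism scored as increased luciferase luminescence driven by cAMP in HEK293 clones carrying GLP-1R. Cells settled 12 hours, received compound for 4-6 hr at 37 deg C, 5% CO2, and were read after 12 min detection reagent at RT.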

[14] = qHTS of Nrf2 Activators: LOPAC Validation (AID 624149); also: 0% is about no effect
Method in brief: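 AREc32_Fluc cells, 1000/well, OPTI-MEM + 5% FBS, o/n 37 deg C 5% CO2; compound pin-transfer, 24 hr 37 deg C; Steady-Glo 30 min RT, luminescence read.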

[15] = HTS Assay for Allosteric Antagonists of the Human D2 Dopamine Receptor: Hit Validation in HTRF (AID 624455); also: % is scaled to controls: 0 for no effect and ±100 for the full control effect
Method in brief: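 HTRF read-out; cells stably expressing D1 receptor; hits scored for inhibition of D1-mediated response. Primary screen: calcium flux, force-coupled inducible Hek293 Trex D2 line, antagonism vs EC80 dopamine.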

[16] = biological target: Arylsulfatase A (Homo sapiens) (UniProt P15289); test: qHTS screen for enhancers of Arylsulfatase A (ASA1): LOPAC Validation Assay (AID 720538); also: 0% is about no effect
Method in brief: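 First, ASA-I179S fibroblasts from an MLD patient adhered for 6 hrs. Next, compounds were added for 48h. Then pNCS substrate (0.5mM final) with lysis buffer reacted 14h at room temperature before NaOH stop and fluorescence measurement.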

[17] = qHTS for compounds that reverse cellular toxicity of Amyloid beta (A-beta) peptide in yeast: LOPAC Validation Assay (AID 720559);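 also: plate controls were DMSO for no effect and equimolar ferric chloride plus clioquinol rescue for full effect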
Method in brief: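 Activity is expressed relative to DMSO and an equimolar ferric chloride/clioquinol mix. Compounds were pinned into medium with A-beta-expressing yeast, grown 48 hr at 30 C, then read by absorbance at 600 nm.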

[18] = qHTS for Activators of Parkin Expression: LOPAC Validation Assay (NLuc Reporter) (AID 720572)
Method in brief: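 Compound effects on Parkin promoter activity were measured as NanoLuc luminescence after 24 h at 37 C. The neuronal reporter line also carried FLuc, which was read first. LOPAC compounds were tested at 7 concentrations, with normalization to DMSO (0%) and positive control (100%).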

[19] = qHTS for Activators of Parkin Expression: LOPAC Validation Assay (FLuc Reporter) (AID 720573)
Method in brief: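 A neuronal cell line harbouring FLuc and NLuc reporters behind the Parkin promoter was exposed to compounds for 24 h. Firefly luciferase signal, measured after 10 min with detection reagent, was scaled to DMSO and positive-control wells.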

[20] = biological target: T1, Hexokinase-4 (Homo sapiens) + Glucokinase regulatory protein (Homo sapiens) (UniProt P35557+Q14397); test: qHTS assay for inhibitors of recombinant human GCK-GKRP interaction: Diaphorase-coupled assay (AID 743205)
T1 sequence (P35557 whole entry, looked up): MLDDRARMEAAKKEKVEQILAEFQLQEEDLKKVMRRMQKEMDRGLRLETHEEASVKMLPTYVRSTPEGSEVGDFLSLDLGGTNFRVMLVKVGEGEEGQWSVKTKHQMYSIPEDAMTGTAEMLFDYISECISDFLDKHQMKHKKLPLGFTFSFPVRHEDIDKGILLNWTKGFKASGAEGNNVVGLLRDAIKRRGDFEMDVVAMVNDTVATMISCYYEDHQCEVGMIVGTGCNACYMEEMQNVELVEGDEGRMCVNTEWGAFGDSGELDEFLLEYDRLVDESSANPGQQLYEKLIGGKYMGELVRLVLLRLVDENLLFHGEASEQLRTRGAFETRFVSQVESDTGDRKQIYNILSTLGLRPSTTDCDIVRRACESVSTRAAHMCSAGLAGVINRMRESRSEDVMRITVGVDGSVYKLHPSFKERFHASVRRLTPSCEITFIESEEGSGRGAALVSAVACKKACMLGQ
T1 sequence (Q14397 whole entry, looked up): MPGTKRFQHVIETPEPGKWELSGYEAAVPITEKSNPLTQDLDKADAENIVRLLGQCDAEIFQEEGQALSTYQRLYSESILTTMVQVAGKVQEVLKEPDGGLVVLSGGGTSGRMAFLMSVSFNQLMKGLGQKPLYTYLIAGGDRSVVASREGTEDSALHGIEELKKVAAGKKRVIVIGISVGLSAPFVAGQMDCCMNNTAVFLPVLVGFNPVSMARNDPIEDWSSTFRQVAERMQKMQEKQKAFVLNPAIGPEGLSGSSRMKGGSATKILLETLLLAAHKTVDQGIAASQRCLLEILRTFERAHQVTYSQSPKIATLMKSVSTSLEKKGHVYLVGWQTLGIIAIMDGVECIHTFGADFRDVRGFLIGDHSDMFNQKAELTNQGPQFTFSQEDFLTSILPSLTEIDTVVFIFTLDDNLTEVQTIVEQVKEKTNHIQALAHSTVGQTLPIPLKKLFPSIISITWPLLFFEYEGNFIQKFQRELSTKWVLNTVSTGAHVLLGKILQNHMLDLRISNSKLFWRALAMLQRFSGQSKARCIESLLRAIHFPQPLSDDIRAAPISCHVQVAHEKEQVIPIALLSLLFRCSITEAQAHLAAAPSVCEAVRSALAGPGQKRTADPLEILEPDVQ
Method in brief: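 Inhibitors of the GCK–GKRP complex relieve GKRP suppression of GCK, detected through a G6PDH–diaphorase cascade reducing resazurin. Human GST-GCK and FLAG-GKRP are used at 10 nM with 5 mM glucose and 0.4 mM ATP.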

[21] = biological target: T1, Hexokinase-4 (Homo sapiens) + Glucokinase regulatory protein (Homo sapiens); test: qHTS assay for inhibitors of recombinant human GCK-GKRP interaction: ADP-Glo assay (AID 743206);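 also: plate controls were DMSO plus enzyme for no effect and no enzyme for full effect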
Method in brief: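 Pin-transferred compounds meet a 15 nM GST-GCK/15 nM FLAG-GKRP/2 uM S6P mix (dispense concentrations). ATP is then added to 0.4 mM final with 5 mM glucose, and the reaction runs 60 min at room temperature. ADP is quantified luminescently.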

[22] = biological target: T1, Hexokinase-4 (Homo sapiens) + Glucokinase regulatory protein (Homo sapiens); test: qHTS assay for inhibitors of recombinant human GCK-GKRP interaction: HTRF assay (AID 743207);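 also: 0% = DMSO with GCK present and -100% = DMSO wells lacking GCK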
Method in brief: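 Steps: dispense GCK–GKRP complex (5 nM each, GST- and FLAG-tagged) with 2 uM S6P; pin in compounds; add XL665/Eu-cryptate-labelled antibodies; incubate 60 min at room temperature; read time-resolved FRET at 665 and 615 nm.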

[23] = qHTS Assay for Identifying Gametocytocidal Compounds (AID 743244);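 also: % is scaled to controls: 0 for no effect and ±100 for the full control effect; actives lower the fluorescent signal which means gametocytes are killed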; settings: P. falciparum 3D7 stage III-V gametocytes, alamarBlue, 72 h; max response: stronger effect = lower value
Method in brief: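 In this qHTS viability screen, late-stage 3D7 gametocytes are incubated with compound for 72 h, then with alamarBlue for 24 h; reduced resorufin fluorescence marks killing.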

[24] = Natriuretic polypeptide receptor (hNpr1) antagonism - Pilot counterscreen GloSensor control cell line (AID 1347045; calls by dose curve; also: series mostly up to about 38 µM; % is scaled to controls: 0 for no effect and ±100 for the full control effect)
Method in brief: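 HEK293 cGMP-sensor cells; 2% GloSensor reagent 2 h RT; LOPAC compounds in 1:5 titrations 30-50 min; 50 uM SNP 20 min; luminescence pre-read and post-read.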

[25] = biological target: Atrial natriuretic peptide receptor 1 (Homo sapiens) (UniProt P16066); test: Natriuretic polypeptide receptor (hNpr1) antagonism - Pilot screen (AID 1347049; calls by dose curve)
Atrial natriuretic peptide receptor 1 (Homo sapiens), sequence (P16066 whole entry, looked up): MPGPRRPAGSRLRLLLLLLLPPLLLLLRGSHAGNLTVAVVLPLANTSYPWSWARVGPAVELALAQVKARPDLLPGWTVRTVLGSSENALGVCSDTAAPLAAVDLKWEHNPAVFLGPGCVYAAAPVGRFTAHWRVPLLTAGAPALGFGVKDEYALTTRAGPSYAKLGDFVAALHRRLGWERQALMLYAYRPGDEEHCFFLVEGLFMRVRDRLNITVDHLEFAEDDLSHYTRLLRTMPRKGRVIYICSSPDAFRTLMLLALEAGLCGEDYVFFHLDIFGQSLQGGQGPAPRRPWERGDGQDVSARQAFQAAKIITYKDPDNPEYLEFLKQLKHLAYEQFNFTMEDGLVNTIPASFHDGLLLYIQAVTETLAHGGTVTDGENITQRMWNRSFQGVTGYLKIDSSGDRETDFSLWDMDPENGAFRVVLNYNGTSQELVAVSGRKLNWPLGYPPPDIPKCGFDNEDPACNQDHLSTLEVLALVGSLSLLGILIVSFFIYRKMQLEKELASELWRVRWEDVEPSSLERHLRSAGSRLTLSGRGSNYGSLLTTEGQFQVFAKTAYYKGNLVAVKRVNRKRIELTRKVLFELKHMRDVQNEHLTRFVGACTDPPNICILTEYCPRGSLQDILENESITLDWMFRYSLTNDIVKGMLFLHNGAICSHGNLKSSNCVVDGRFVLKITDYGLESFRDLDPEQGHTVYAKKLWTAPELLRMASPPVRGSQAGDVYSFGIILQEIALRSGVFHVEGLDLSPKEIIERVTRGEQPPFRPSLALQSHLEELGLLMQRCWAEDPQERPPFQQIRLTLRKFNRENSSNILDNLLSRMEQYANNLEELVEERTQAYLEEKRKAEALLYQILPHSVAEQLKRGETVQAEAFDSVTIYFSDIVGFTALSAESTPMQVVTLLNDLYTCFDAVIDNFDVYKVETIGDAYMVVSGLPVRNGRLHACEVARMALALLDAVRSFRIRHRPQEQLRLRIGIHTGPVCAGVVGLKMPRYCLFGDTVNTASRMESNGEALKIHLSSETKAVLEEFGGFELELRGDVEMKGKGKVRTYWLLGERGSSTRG
Method in brief: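 Receptor antagonism read as cGMP-dependent luminescence in hNpr1/pGS-40F HEK293 cells: pre-read after 30 min compound exposure, post-read 20 min after hNppA agonist at 0.1 nM final, all at room temperature, protected from light; A-71915 titration as control.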

[26] = biological target: Atrial natriuretic peptide receptor 2 (Homo sapiens) (UniProt P20594); test: Natriuretic polypeptide receptor (hNpr2) antagonism - Pilot subtype selectivity assay (AID 1347050; calls by dose curve; also: % is scaled to controls: 0 for no effect and ±100 for the full control effect)
Atrial natriuretic peptide receptor 2 (Homo sapiens), sequence (P20594 whole entry, looked up): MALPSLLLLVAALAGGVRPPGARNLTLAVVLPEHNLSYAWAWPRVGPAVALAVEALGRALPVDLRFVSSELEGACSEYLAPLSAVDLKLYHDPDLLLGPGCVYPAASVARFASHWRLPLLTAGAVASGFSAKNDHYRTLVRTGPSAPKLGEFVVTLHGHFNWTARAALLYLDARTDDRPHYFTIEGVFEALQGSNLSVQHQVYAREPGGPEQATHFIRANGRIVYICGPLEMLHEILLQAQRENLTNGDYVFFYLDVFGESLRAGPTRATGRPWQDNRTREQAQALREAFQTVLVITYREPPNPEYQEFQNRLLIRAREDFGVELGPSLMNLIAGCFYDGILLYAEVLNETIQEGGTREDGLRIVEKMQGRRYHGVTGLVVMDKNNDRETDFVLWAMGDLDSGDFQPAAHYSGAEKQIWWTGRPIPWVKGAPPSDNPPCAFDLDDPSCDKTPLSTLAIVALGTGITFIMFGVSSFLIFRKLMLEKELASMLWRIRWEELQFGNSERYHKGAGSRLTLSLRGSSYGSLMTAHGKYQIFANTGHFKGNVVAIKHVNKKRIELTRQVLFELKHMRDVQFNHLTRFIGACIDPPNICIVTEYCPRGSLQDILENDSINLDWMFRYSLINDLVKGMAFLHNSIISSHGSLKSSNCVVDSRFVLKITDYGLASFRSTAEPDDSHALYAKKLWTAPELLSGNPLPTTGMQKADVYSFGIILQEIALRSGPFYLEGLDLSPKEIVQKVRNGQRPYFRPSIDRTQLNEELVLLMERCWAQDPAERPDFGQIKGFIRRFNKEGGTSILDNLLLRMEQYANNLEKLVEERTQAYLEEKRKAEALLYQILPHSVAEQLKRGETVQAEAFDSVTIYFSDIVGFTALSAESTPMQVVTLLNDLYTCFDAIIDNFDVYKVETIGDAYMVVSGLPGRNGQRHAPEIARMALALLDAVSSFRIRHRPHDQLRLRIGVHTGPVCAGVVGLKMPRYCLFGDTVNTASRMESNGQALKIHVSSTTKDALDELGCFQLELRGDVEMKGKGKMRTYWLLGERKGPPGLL
Method in brief: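 Antagonist mode: compounds (LOPAC1280, seven 1:5 dilutions) added 30 min before 1 nM hNppC stimulation of hNpr2-HEK293 cGMP-sensor cells; luminescence read before and 20 min after agonist at ambient temperature.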

[27] = biological target: Parathyroid hormone/parathyroid hormone-related peptide receptor (Homo sapiens) (UniProt Q03431); test: qHTS for PTHR1 Agonists: Optimization Screen against the NCGC LOPAC library (AID 1347079);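 also: GloSensor cAMP luminescence in HEK-293 GP2 cells expressing human PTHR1 with IBMX; 0% is about no effect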
Parathyroid hormone/parathyroid hormone-related peptide receptor (Homo sapiens), sequence (Q03431 whole entry, looked up): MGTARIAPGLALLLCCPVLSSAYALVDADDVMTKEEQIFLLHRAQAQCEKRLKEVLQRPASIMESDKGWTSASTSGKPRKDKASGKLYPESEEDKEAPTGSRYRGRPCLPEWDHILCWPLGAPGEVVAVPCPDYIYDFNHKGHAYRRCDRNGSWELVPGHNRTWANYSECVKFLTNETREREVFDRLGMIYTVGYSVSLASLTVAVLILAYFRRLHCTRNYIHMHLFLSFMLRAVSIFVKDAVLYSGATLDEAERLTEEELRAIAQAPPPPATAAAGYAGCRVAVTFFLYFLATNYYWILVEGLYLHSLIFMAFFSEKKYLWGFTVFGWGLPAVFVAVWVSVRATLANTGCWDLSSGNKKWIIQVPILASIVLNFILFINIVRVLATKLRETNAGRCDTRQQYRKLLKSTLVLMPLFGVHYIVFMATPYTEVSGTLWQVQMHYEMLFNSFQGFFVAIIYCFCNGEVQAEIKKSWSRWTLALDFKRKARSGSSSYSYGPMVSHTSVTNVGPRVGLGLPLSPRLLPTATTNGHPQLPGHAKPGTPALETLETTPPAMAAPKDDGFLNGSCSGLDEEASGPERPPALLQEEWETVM
Method in brief: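 Signal increase flags agonism. GP2 cells, derived from HEK-293, express human PTHR1 and a GloSensor cAMP construct.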

[28] = qHTS for Inhibitors of the Functional Ribonucleoprotein Complex (vRNP) of Lassa (LASV) Arenavirus: LASV Primary Screen - GLuc reporter signal (AID 1347082; calls by dose curve; tested in HEK293 reporter line; also: series mostly up to about 57 µM; % is scaled to controls: 0 for no effect and ±100 for the full control effect; nearly all actives have a fitted effect of over 60% in size)
[29] = qHTS for Inhibitors of the Functional Ribonucleoprotein Complex (vRNP) of Lassa (LASV) Arenavirus: Viability assay - alamar blue signal for LASV Primary Screen (AID 1347083; calls by dose curve; tested in HEK293 reporter line; also: series mostly up to about 57 µM; % is scaled to controls: 0 for no effect and ±100 for the full control effect; nearly all actives have a fitted effect of over 80% in size)
[30] = qHTS for Inhibitors of the Functional Ribonucleoprotein Complex (vRNP) of Lymphocytic Choriomeningitis Arenaviruses (LCMV): Viability assay - alamar blue signal for LCMV Primary Screen (AID 1347085; calls by dose curve; tested in HEK293 reporter line; also: series mostly up to about 57 µM; % is scaled to controls: 0 for no effect and ±100 for the full control effect; nearly all actives have a fitted effect of over 80% in size)
[31] = biological target: Lysine-specific demethylase 5B (Homo sapiens) (UniProt Q9UGL1); test: Optimization screen for KDM5B Histone Demethylases FDH coupled qHTS against the LOPAC library (AID 1347166); also: 0% is about no effect
Method in brief: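 KDM5BDeltaAP (200nM final) in 50mM HEPES pH 7.5, 0.01% Tween-20 was preincubated with compound for 10 min at room temperature. A substrate mix of 12.5uM H3K4Me3, 25uM a-ketoglutarate, ascorbate, Fe2+, NAD+ and formaldehyde dehydrogenase was then added. NADH fluorescence (340/450 nm) was read initially and after 30 min.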

[32] = Validation qHTS assay for inhibitors of Activation Induced Cytidine Deaminase (AID): UDG Counterscreen signal (AID 1347427); also: 0% is about no effect
Method in brief: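 Fluorescence at 560 nm excitation, 665 nm emission reports UDG signal after 250 mM NaOH (2x) addition and 30 min. Enzymes (AID 1 uM, UDG 2 U/mL, at 4/3x) preincubated 10 min with compound, then 4 h with 4x 250 nM DJC20/DJC23 substrate at room temperature.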

[33] = biological target: Single-stranded DNA cytosine deaminase (Homo sapiens) (UniProt Q9GZX7); test: Validation qHTS assay for inhibitors of Activation Induced Cytidine Deaminase (AID): AID signal (AID 1347429); also: % is scaled to controls: 0 for no effect and ±100 for the full control effect
Single-stranded DNA cytosine deaminase (Homo sapiens), sequence (Q9GZX7 whole entry, looked up): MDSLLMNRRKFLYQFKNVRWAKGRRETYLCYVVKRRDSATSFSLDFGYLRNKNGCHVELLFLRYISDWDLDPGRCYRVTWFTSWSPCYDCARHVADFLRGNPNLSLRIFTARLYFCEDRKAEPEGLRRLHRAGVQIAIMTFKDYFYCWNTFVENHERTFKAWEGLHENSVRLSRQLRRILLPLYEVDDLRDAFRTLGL
Method in brief: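 AID+UDG coupled FRET deamination; cpds up to 114 uM final; DJC20/DJC23 substrate, 4 hr RT; NaOH stop, 30 min RT; read Ex 540/Em 590.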

[34] = Primary qHTS for inhibitors of La Crosse Virus (LACV) - induced cell death in SH-SY5Y cells (AID 1508616);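 also: top concentration of the series differs between compounds; 0% = infected DMSO wells and 100% = uninfected DMSO wells; higher means more rescue of cells from virus-induced death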
Method in brief: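 Cytopathicity rescue screen: compounds pinned onto SH-SY5Y cells, which are then infected with LACV (MOI 0.01) and held 6 days at 37C. Percent activity is scaled between infected DMSO control and uninfected DMSO control.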

[35] = Primary qHTS for small molecule stabilizers of the endoplasmic reticulum resident proteome: Secreted ER Calcium Modulated Protein (SERCaMP) assay (AID 1508630); also: % is scaled to controls: 0 for no effect and ±100 for the full control effect
Method in brief: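 The SH-SY5Y reporter protocol was run at 3 concentrations up to 38.3 uM (primary) or 11 concentrations (follow-up): 16 h compound, 100 nM thapsigargin for 4 h, then extracellular luciferase luminescence.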

O=[N+]([O-])c1ccc(O[C@@H]2O[C@H](CO)[C@@H](O)[C@H](O)[C@H]2F)c([N+](=O)[O-])c1
inactive: outcome [1] | Potency [2] | Potency [3] | Potency [4] | outcome [5] | outcome [6] | Potency [7] | outcome [8] | Potency [9] | Potency [10] | outcome [11] | outcome [12] | outcome [13] | outcome [14] | outcome [15] | Potency [16] | outcome [17] | outcome [18] | outcome [19] | outcome [20] | outcome [21] | outcome [22] | max response [23] 12.9% | outcome [24] | outcome [25] | outcome [26] | outcome [27] | Potency [28] | Potency [29] | Potency [30] | outcome [31] | outcome [32] | outcome [33] | outcome [34] | Potency [35]

Reference: PubChem BioAssay (NCATS)
